Records with an inconclusive call do not appear. Entries that show only a call come without a potency. Unmarked numbers belong to inactive results. Calls of active or inactive are those of the source. Calls come from the whole dose curve.
Assay: p53 small molecule agonists, cell-based qHTS assay with human liver microsomes (AID 1963577);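 note: p53 response element beta-lactamase reporter cells with liver microsomes plus NADPH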
In short: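 p53RE-bla cells, 4,000/well, compound added after 5 h, with human liver microsomes 0.5 mg/mL and NADPH 0.5 mg/mL final; 16 h at 37 C, then LiveBLAzer 2 h RT, fluorescence.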

**Q.** For CCCCOCCOCCOCCCC, which Potency is on record?
**A.** inactive

**Q.** Which Potency does the source give for O=C1CCCc2ccccc21 here?
**A.** inactive

**Q.** Which Potency does the source give for NC(=O)Nc1ccc(Cl)cc1 here?
**A.** inactive

**Q.** With NC(=S)Nc1cccc2ccccc12 as the compound, how does the activation read?
**A.** 6% [at 5.99 µM]

**Q.** For COc1ccccc1C=O, which Potency is on record?
**A.** inactive

**Q.** For CC[C@H]1CN2CCc3cc(OC)c(OC)cc3[C@@H]2C[C@@H]1C[C@H]1NCCc2cc(OC)c(OC)cc21, which Potency is on record?
**A.** inactive

**Q.** With C#CC(C)(O)CC(C)C (configuration not stated) as the compound, how does the Potency read?
**A.** inactive

**Q.** With NC(=O)c1ccccc1N as the compound, how does the Potency read?
**A.** inactive

**Q.** Which Potency does the source give for CCO/C([O-])=N/c1c[n+](N2CCOCC2)no1 here?
**A.** inactive

**Q.** For C[N+](C)(C)CC[N+]1(C)Cc2c(Cl)c(Cl)c(Cl)c(Cl)c2C1, which Potency is on record?
**A.** inactive

**Q.** For CN(C)Cc1ccccc1O, which Potency is on record?
**A.** inactive

**Q.** For CC(C)(c1ccc(O)cc1)c1ccc(O)cc1, which Potency is on record?
**A.** inactive

**Q.** For O=C(O)c1cc(=O)c2c(OCC(O)COc3cccc4oc(C(=O)O)cc(=O)c34)cccc2o1, which Potency is on record?
**A.** inactive

**Q.** With CC(C)CCCCCOC(=O)CCS as the compound, how does the Potency read?
**A.** inactive

**Q.** With Cc1ccccc1S(N)(=O)=O as the compound, how does the Potency read?
**A.** inactive

**Q.** Which Potency does the source give for Cc1cc(N)no1 here?
**A.** inactive

**Q.** For O=C(OC(=O)c1ccccc1)c1ccccc1, which Potency is on record?
**A.** inactive

**Q.** With CN(C)c1ccc(C(=N)c2ccc(N(C)C)cc2)cc1 as the compound, how does the Potency read?
**A.** inactive

**Q.** Which Potency does the source give for Cc1ccc2n[nH]nc2c1 here?
**A.** inactive

**Q.** With C=CCCC(=O)/C=C/C1C(C)=CCCC1(C)C (configuration not stated) as the compound, how does the Potency read?
**A.** inactive

**Q.** With Cc1ccc(S(=O)(=O)O)c(C)c1 as the compound, how does the Potency read?
**A.** inactive

**Q.** Which Potency does the source give for C[N+](C)(CCOc1ccccc1)Cc1cccs1 here?
**A.** inactive

**Q.** Which Potency does the source give for CC(CCO)CCc1ccccc1 (configuration not stated) here?
**A.** inactive

**Q.** With O=C(c1ccccc1O)c1ccccc1O as the compound, how does the Potency read?
**A.** inactive

**Q.** With CCCCCCCCCCCC(=O)OC[C@@H](O)[C@H]1OC[C@H](OCCO)[C@H]1OCCO as the compound, how does the Potency read?
**A.** inactive

**Q.** With CC1CNCC(C)O1 (configuration not stated) as the compound, how does the Potency read?
**A.** inactive

**Q.** Which Potency does the source give for CC1(C)Oc2ccc(C#N)cc2[C@@H](N2CCCC2=O)[C@@H]1O here?
**A.** inactive

— PubChem BioAssay (Tox21)
